In PubChem BioAssay (NCATS):
Records with an inconclusive call do not appear. Where a call stands in place of a potency, no number is given. The source made the active and inactive calls. The call rests on the fitted dose curve; in most records, active means well fitted curve in the direction sought with a large enough effect; inconclusive means small, poorly fitted or top-dose-only effect, or another doubt; inactive means no such curve, though single readings can be large or run the other way.

The compounds below were run against Metallo-beta-lactamase type 2 (Klebsiella pneumoniae) (UniProt C7C422) (assay: qHTS to identify inhibitors of the New Delhi Metallo-beta-lactamase (NDM): assay validation screen against the NCATS LOPAC Collection (AID 1794843;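 further: nitrocefin turnover by NDM-1 measured as 485 nm absorbance at plateau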)). Settings: NDM-1 enzyme, nitrocefin hydrolysis, absorbance 485 nm; series mostly up to 38.4 µM.
Summary of the method: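 Nitrocefin hydrolysis (50 uM substrate stock) by NDM-1, 2 nM final, was followed by 485 nm absorbance after compound preincubation; buffer was 50 mM HEPES pH 7.0, 1 uM ZnSO4, 0.01% Tween20.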

Metallo-beta-lactamase type 2 (Klebsiella pneumoniae), sequence (C7C422 whole entry, looked up): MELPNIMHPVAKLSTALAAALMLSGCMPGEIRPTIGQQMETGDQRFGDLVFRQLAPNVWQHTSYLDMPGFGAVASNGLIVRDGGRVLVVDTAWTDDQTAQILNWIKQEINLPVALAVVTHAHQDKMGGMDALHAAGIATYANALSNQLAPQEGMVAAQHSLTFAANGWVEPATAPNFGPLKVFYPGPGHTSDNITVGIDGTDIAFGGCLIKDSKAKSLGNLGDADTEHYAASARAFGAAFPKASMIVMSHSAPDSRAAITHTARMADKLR

SMILES	Potency
S=C(S)N1CCCC1	inactive
O=C(O)Cc1c[nH]c2ccc(O)cc12	inactive
O=C(O)c1cc(=O)cc(C(=O)O)[nH]1	inactive
O=C(O)[C@H]1NCCC[C@H]1C(=O)O	inactive
Cc1cccc(C2CN(C)CCc3c2cc(O)c(O)c3Cl)c1 (stereo unspecified)	inactive
N[C@@H](Cc1ccc(F)cc1)C(=O)O	inactive
CC(=O)NCCc1c[nH]c2ccc(O)cc12	inactive
O=c1ccn([C@@H]2O[C@H](COP(=O)(O)OP(=O)(O)O)[C@@H](O)[C@H]2O)c(=O)[nH]1	inactive
O[Si](CCCN1CCCCC1)(c1ccc(F)cc1)C1CCCCC1 (stereo unspecified)	inactive
CN1CC(O)C(O)C(O)C1CO (stereo unspecified)	inactive
N[C@@H](CCCC(=O)O)C(=O)O	inactive
Nc1nc2c(nc(Br)n2C2OC3COP(=O)(O)O[C@@H]3C2O)c(=O)[nH]1 (stereo partly specified)	inactive
Cn1c(=O)c2[nH]c(C3CCCC3)nc2n(C)c1=O	inactive
CNCCNS(=O)(=O)c1cccc2cnccc12	inactive
COc1cc(C(O)CO)ccc1O (stereo unspecified)	inactive
Nc1nc2c(cnn2CCc2ccccc2)c2nc(-c3ccco3)nn12	inactive
O=C(O)C1=CCCNC1	inactive
C=C1C[C@@]23CC[C@H]4[C@@](C)(CCC[C@@]4(C)C(=O)OC4OC(CO)C(O)C(O)C4O)[C@@H]2CC[C@]1(OC1OC(CO)C(O)C(O)C1OC1OC(CO)C(O)C(O)C1O)C3 (stereo partly specified)	inactive

SMILES	Potency
NC(N)=NC(N)=Nc1ccccc1	inactive
CCCCCCC/C=C\CCCCCCCCC(=O)O	inactive
O=c1onc2n1-c1cc(Br)ccc1OC2	inactive
CC(C)C[C@H](NC(=O)C1OC1C(=O)O)C(=O)NCCCCN=C(N)N (stereo partly specified)	inactive
[N-]=[N+]=Nc1ccc(C(=O)CSC[C@H](NC(=O)CC[C@H](N)C(=O)O)C(=O)NCC(=O)O)cc1	inactive
CC(=O)O[C@H]1CC2(C)[C@@H](C[C@@H](O)[C@H]3[C@@]4(C)CC[C@@H](O)[C@@H](C)[C@@H]4CC[C@@]32C)C1=C(CCC=C(C)C)C(=O)O (stereo partly specified)	inactive
N=C(N)c1ccc(N)cc1	inactive
CCCCCCCCCC[Si](C)(C)CCC(=O)NC(Cc1ccc(C)cc1)c1ccccc1 (stereo unspecified)	inactive
CC[n+]1c(/C=C/C=C2/N(C)c3ccccc3C2(C)C)sc2ccccc21	inactive
COc1cc(/C=C(\C#N)C(=O)Nc2nnc(C(F)(F)F)s2)ccc1OCc1ccc(C(F)(F)F)cc1C(F)(F)F	inactive
CCCCOc1cc(CC2CNC(=O)N2)ccc1OC (stereo unspecified)	inactive
CC#CCOC(=O)c1c(C)nc2sc3c(c2c1N)CCC(O)C3 (stereo unspecified)	inactive
CN(C)S(=O)(=O)c1ccc2c(c1)/C(=C/c1cc3c([nH]1)CCCC3)C(=O)N2	inactive
C=C1C[C@@]23CC[C@H]4[C@@](C)(CCC[C@@]4(C)C(=O)O)[C@@H]2CC[C@]1(O)C3	inactive
Cn1ccnc1	inactive
NC1(C(=O)O)CC1	inactive
O=C1Cc2c([nH]c3ccc(Br)cc23)-c2ccccc2N1	inactive
CC(=O)N[C@@H](Cc1c[nH]c2ccccc12)C(=O)OCc1cc(C(F)(F)F)cc(C(F)(F)F)c1	inactive
